PubChem BioAssay
Results filed as inconclusive are left out. Active and inactive are the calls of the source. Unless noted, how the calls were made is not given here.

Legend:
[1] = stimulators of insulin release from INS-1E, primary screen, cell-based, 5 mM glucose, NPC library (AID 1117329;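 active means compound raises insulin release from rat beta cells at 5 mM glucose, no numeric limit stated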); conditions: rat INS-1E insulin secretion, at 10 µM, stronger effect = higher value
[2] = growth inhibition of GSK3B-pretreated HCT116 cells – cell-based, CellTiter-Glo, 0.2 to 20 µM (AID 1117336;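 active means compounds lowering colon cancer cell viability after pretreatment blocking the GSK3B kinase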); conditions: HCT116 viability after GSK3B inhibitor, at 20 µM, stronger effect = higher value
[3] = inhibition of endothelial tube formation, primary screen, imaging, VEGF stimulated, CD31 staining, tube area, NPC library (AID 1117340;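 active means compound that reduces growth-factor-driven endothelial tube area in a mixed cell culture, no cutoff stated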); conditions: VEGF-stimulated ADSC/ECFC co-culture, at 10 µM, stronger effect = higher value
[4] = glucagon-like peptide 1 release enhancers, primary assay, NCI-H716 cell line, NPC library (AID 1117341;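 active means compound raises GLP1 secretion from the human gut endocrine cells, with no numeric limit stated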); conditions: NCI-H716 cells, at 10 µM, stronger effect = higher value
[5] = HCT116 colon cancer cell growth inhibition, primary screen, CellTiter-Glo luminescence, NPC library (AID 1117342;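 active means compounds that lower survival of HCT116 colon cancer cells in the luminescence readout, no numeric limit stated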); conditions: at 20 µM (top of the series)
[6] = CellTiter-Glo luminescent readout of SW480 viability loss, NPC library primary (AID 1117343;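 active means compounds that lower viability of the colon cancer cells in the luminescence readout, with no numeric limit stated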); conditions: CellTiter-Glo luminescence; at 20 µM (top of the series)
[7] = decreased DLD-1 cellular survival, CellTiter-Glo luminescent readout, NPC compound collection, primary HTS (AID 1117346;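 active means compounds that lower survival of DLD-1 colon cancer cells in the luminescence readout, no cutoff given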); conditions: DLD-1 viability, CellTiter-Glo luminescence; at 20 µM (top of the series)
[8] = modulation of C. elegans fzo-1 (AID 1259413);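 further: fzo-1 mutant C. elegans worms in liquid wells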; conditions: C. elegans fzo-1 modulator screen, mean read-out; stronger effect = higher value
[9] = test system: Aerobactin synthetase IucA (Klebsiella pneumoniae); experiment: IucA aerobactin synthetase inhibitors, biochemical, Tocris library, absorbance (AID 1345561); conditions: purified IucA enzyme assay, absorbance (OD) read-out; stronger effect = lower value;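 tested at 8 µM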;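 further: 100% = enzyme without compound and 0% = no enzyme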
[10] = differential killing of epithelial or mesenchymal cells, primary screen, imaging, PC-3E GFP, TEM4-18 mCherry, co-culture (AID 1345086;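 active means compounds killing one labelled cell type while sparing the other, by normalised counts and ratio limits, not self-fluorescent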;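 on all read-outs here: cells exposed to compound for 72 h before imaging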;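 on red/green cell ratio (normalised): normalised mesenchymal count divided by normalised epithelial count so high means epithelial killing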); conditions: imaging cell counts, at 1 µM; for red/green cell ratio (normalised): actives lie on both sides, counts scaled to control wells, 1 = unselective
[11] = growth inhibition of DIPG glioma cells, dose response, cell-based, SU-DIPG-XIII, MIPE4.0, CellTiter-Glo, qHTS (AID 1347061; cut-off not given, nearly all actives have AC50 up to about 37 µM;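 further: cells exposed to compound for 48 hours before readout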); conditions: SU-DIPG-XIII viability, CellTiter-Glo ATP luminescence
[12] = growth inhibition of DIPG glioma cells, dose response, cell-based, JHH-DIPG-1, MIPE4.0, CellTiter-Glo, qHTS (AID 1347062; cut-off not given, nearly all actives have AC50 up to about 27 µM); conditions: JHH-DIPG-1 viability, CellTiter-Glo ATP luminescence
[13] = growth inhibition of DIPG glioma cells, dose response, cell-based, SU-DIPG-IV, MIPE4.0, CellTiter-Glo, qHTS (AID 1347063; cut-off not given, nearly all actives have AC50 up to about 30 µM;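 further: compound exposure lasted 48 hours before the viability readout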); conditions: SU-DIPG-IV viability, CellTiter-Glo ATP luminescence
[14] = growth inhibition of DIPG glioma cells, dose response, cell-based, SU-DIPG-XVII, MIPE5.0, CellTiter-Glo, qHTS (AID 1347060; cut-off not given, nearly all actives have AC50 up to about 26 µM); conditions: SU-DIPG-XVII viability, CellTiter-Glo ATP luminescence
[15] = growth inhibition of DIPG glioma cells, dose response, cell-based, SU-DIPG-XIII, MIPE5.0, CellTiter-Glo, qHTS (AID 1347064; cut-off not given, nearly all actives have AC50 up to about 23 µM); conditions: SU-DIPG-XIII viability, CellTiter-Glo ATP luminescence
[16] = measured here: epithelial PC-3E GFP cell survival
[17] = measured here: mesenchymal TEM4-18 mCherry cell survival

O=C1CC2(CCCC2)CC(=O)N1CCNCC1COc2ccccc2O1 (configuration not stated)
inactive: insulin secretion stimulation [1] 5% | viability decrease [2] -32% | tube area decrease [3] -4.9% | GLP1 secretion stimulation [4] -2.3% | inhibition of viability [5] 25.7% | viability decrease (inhibition) [6] 14.5% | viability decrease (inhibition) [7] -5.7% | mean signal [8] 200 | remaining activity [9] 96.6%

NS(=O)(=O)c1cc(C(=O)O)c(NCc2ccco2)cc1Cl
1.05: normalised cell number [10, 16]
1.14: normalised cell number [10, 17]
inactive: insulin secretion stimulation [1] -2% | viability decrease [2] -10.1% | tube area decrease [3] 13% | GLP1 secretion stimulation [4] 0.9% | inhibition of viability [5] -10.4% | viability decrease (inhibition) [6] -18% | viability decrease (inhibition) [7] -1.6% | mean signal [8] 263 | red/green cell ratio (normalised) [10] 1.08 | outcome [11]

Cc1cn([C@H]2C=C[C@@H](CO)O2)c(=O)[nH]c1=O
inactive: insulin secretion stimulation [1] 4.4% | viability decrease [2] -0.2% | tube area decrease [3] -1.6% | GLP1 secretion stimulation [4] -0.3% | inhibition of viability [5] 1.2% | viability decrease (inhibition) [6] -4.8% | viability decrease (inhibition) [7] -8.9% | mean signal [8] 233 | red/green cell ratio (normalised) [10] 0.8 | outcome [11] | outcome [12] | outcome [13]
1.35: normalised cell number [10, 16]
1.09: normalised cell number [10, 17]

CCCN[C@H]1CCc2nc(N)sc2C1
1.3: normalised cell number [10, 16]
inactive: insulin secretion stimulation [1] -3.1% | viability decrease [2] 7.2% | tube area decrease [3] -9.5% | GLP1 secretion stimulation [4] 2.6% | inhibition of viability [5] 5.4% | viability decrease (inhibition) [7] 38.1% | mean signal [8] 239 | red/green cell ratio (normalised) [10] 0.69 | outcome [14] | outcome [11] | outcome [12] | outcome [15]
0.89: normalised cell number [10, 17]
active: viability decrease (inhibition) [6] 51.7%

CN(C/C=C/C#CC(C)(C)C)Cc1cccc2ccccc12
inactive: insulin secretion stimulation [1] 3.2% | tube area decrease [3] 5.2% | GLP1 secretion stimulation [4] -3.9% | mean signal [8] 221 | red/green cell ratio (normalised) [10] 1.03 | outcome [11] | outcome [12]
1.37: normalised cell number [10, 17]
1.32: normalised cell number [10, 16]
active: viability decrease [2] 84.2% | inhibition of viability [5] 82.6% | viability decrease (inhibition) [6] 121% | viability decrease (inhibition) [7] 70.1%

Nc1ccn([C@H]2CC[C@@H](CO)O2)c(=O)n1
inactive: insulin secretion stimulation [1] -0.3% | viability decrease [2] 6.9% | tube area decrease [3] -2.2% | GLP1 secretion stimulation [4] 1.4% | inhibition of viability [5] -1.1% | viability decrease (inhibition) [6] -0.9% | viability decrease (inhibition) [7] 8.55% | mean signal [8] 305 | red/green cell ratio (normalised) [10] 0.76 | outcome [13]
0.88: normalised cell number [10, 17]
1.16: normalised cell number [10, 16]

Cc1[nH]c(=O)c(C#N)cc1-c1ccncc1
inactive: insulin secretion stimulation [1] 0.8% | viability decrease [2] -19.7% | tube area decrease [3] 4% | GLP1 secretion stimulation [4] 0% | inhibition of viability [5] 16.6% | viability decrease (inhibition) [6] -4.9% | viability decrease (inhibition) [7] -6.1% | mean signal [8] 234 | red/green cell ratio (normalised) [10] 1.2 | outcome [14]
1.05: normalised cell number [10, 16]
1.26: normalised cell number [10, 17]

CC(C)[C@H](N)C(=O)OCCOCn1cnc2c(=O)[nH]c(N)nc21
1.13: normalised cell number [10, 16]
1.03: normalised cell number [10, 17]
inactive: insulin secretion stimulation [1] 4.1% | viability decrease [2] 4.4% | tube area decrease [3] -8.9% | GLP1 secretion stimulation [4] 2.5% | inhibition of viability [5] -1% | viability decrease (inhibition) [6] 4.3% | viability decrease (inhibition) [7] -6.2% | mean signal [8] 266 | red/green cell ratio (normalised) [10] 0.91 | outcome [14] | outcome [11] | outcome [12] | outcome [13] | outcome [15]

Cc1ccnc2c1NC(=O)c1cccnc1N2C1CC1
1.34: normalised cell number [10, 16]
active: AC50 [13] 16.6 µM
1.05: normalised cell number [10, 17]
inactive: insulin secretion stimulation [1] -1.6% | viability decrease [2] -14.3% | tube area decrease [3] -6.9% | GLP1 secretion stimulation [4] -2% | inhibition of viability [5] 6.5% | viability decrease (inhibition) [6] -13.1% | viability decrease (inhibition) [7] 13.6% | mean signal [8] 208 | red/green cell ratio (normalised) [10] 0.79

CC(N)C12CC3CC(CC(C3)C1)C2 (configuration not stated)
1.06: normalised cell number [10, 17]
1.11: normalised cell number [10, 16]
inactive: insulin secretion stimulation [1] 11% | viability decrease [2] -3.4% | tube area decrease [3] 15.2% | GLP1 secretion stimulation [4] -0.1% | inhibition of viability [5] 7.6% | viability decrease (inhibition) [7] 6.65% | mean signal [8] 212 | red/green cell ratio (normalised) [10] 0.95 | outcome [14] | outcome [11] | outcome [12] | outcome [13] | outcome [15]
active: viability decrease (inhibition) [6] 60.8%

CC(C)c1nc(CN(C)C(=O)N[C@H](C(=O)N[C@@H](Cc2ccccc2)C[C@H](O)[C@H](Cc2ccccc2)NC(=O)OCc2cncs2)C(C)C)cs1
inactive: insulin secretion stimulation [1] 0.2% | viability decrease [2] 33.5% | tube area decrease [3] -13.5% | GLP1 secretion stimulation [4] -0.8% | viability decrease (inhibition) [6] 4.9% | viability decrease (inhibition) [7] 19.4% | mean signal [8] 246 | red/green cell ratio (normalised) [10] 1.06 | outcome [11] | outcome [12]
active: inhibition of viability [5] 67.7%
1.21: normalised cell number [10, 17]
1.14: normalised cell number [10, 16]

COc1cc2nc(N3CCN(C(=O)C4COc5ccccc5O4)CC3)nc(N)c2cc1OC (configuration not stated)
1.28: normalised cell number [10, 16]
inactive: insulin secretion stimulation [1] -0.7% | mean signal [8] 219 | red/green cell ratio (normalised) [10] 0.65 | outcome [11]
active: viability decrease [2] 100% | tube area decrease [3] 85.3% | GLP1 secretion stimulation [4] 25.7% | inhibition of viability [5] 101% | viability decrease (inhibition) [6] 142% | viability decrease (inhibition) [7] 103%
0.83: normalised cell number [10, 17]

COc1ccccc1OCC(O)CN1CCN(CC(=O)Nc2c(C)cccc2C)CC1 (configuration not stated)
0.96: normalised cell number [10, 17]
inactive: insulin secretion stimulation [1] 0.8% | viability decrease [2] -14.5% | tube area decrease [3] 0.2% | GLP1 secretion stimulation [4] 2.2% | inhibition of viability [5] 9.23% | viability decrease (inhibition) [6] -16.2% | viability decrease (inhibition) [7] -14.6% | mean signal [8] 263 | red/green cell ratio (normalised) [10] 0.78 | outcome [14] | outcome [11] | outcome [12] | outcome [13] | outcome [15]
1.24: normalised cell number [10, 16]
